According to the supplement of paper PMC4380459:

tested on: tubulin (bovine brain); experiment: tubulin polymerization end-point dOD, fold change relative to DMSO vehicle; higher = more polymerization (stabilization); conditions: 50 µM; 60 min; 37 °C
Experimental: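 In-vitro tubulin polymerization assay (Cytoskeleton HTS kit) with 4 mg/ml bovine brain tubulin in G-PEM buffer and compound at 50 uM (0.5% DMSO). Turbidity was read at 340 nm every minute for 1 h at 37 C. The end-point change in OD (dOD) was converted to % fold change relative to the DMSO vehicle (0%), and runs were scaled using DMSO and Taxol controls. The paper calls >20% an effect, 20-40% weak and >40% strong; positive values mean stabilization, negative values destabilization. Scale: negative = destabilization.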

Row | Compound | tubulin polymerization end-point dOD
1 | CS(=O)(=O)c1ccc(C(=O)Nc2ncc(Cc3cccc(Cl)c3Cl)s2)cc1 | -8.57%
2 | Cc1cccc(Cc2cnc(NC(=O)c3sc4ccccc4c3Cl)s2)c1 | 81.7%
3 | COc1ccc2nc(/C=C/c3cccnc3)sc2c1 | -29.9%
4 | Clc1ccc2sc(/C=C/c3cccnc3)nc2c1 | 47.1%
5 | CCOc1ccc(C2=[NH+]c3ccccc3C(c3cccnc3)=NN2)cc1 | 109%
6 | O=c1[nH]c(CSc2nnc(C3CC3)n2C2CC2)nc2sc(-c3ccccc3)cc12 | 31.8%
7 | CC(=O)c1c(C)cc(C)c(CSc2nnc(-c3ccc(F)cc3)n2C)c1C | -75.9%
8 | CC(=O)c1c(C)oc2c1cc(NS(=O)(=O)c1ccc(Cl)cc1)c1ccccc12 | 2.59%
9 | COc1cc(OC)cc(C(=O)N(Cc2ccccc2OC)Cc2cc3c(C)ccc(C)c3[nH]c2=O)c1 | 12.8%
10 | Cc1ccccc1NC(=O)CSc1nc2cc3c(cc2cc1C)CCC3 | 69.3%
11 | Cc1cc2cc3c(cc2nc1SCC(=O)Nc1ccccc1C(F)(F)F)OCO3 | -12.8%
12 | COc1cc2c(cc1OC)C(c1cccs1)[NH+](CC(O)c1ccccc1)CC2 (stereo not given) | -40.4%
13 | CCOc1ccc(C(=O)N(Cc2cccs2)Cc2cc3cc(C)ccc3[nH]c2=O)cc1 | 27.2%
14 | O=C(Nc1ccc(N2CCc3sccc3C2)nc1)c1ccccc1F | -40.4%
15 | Cn1c(C(=O)Nc2ccc(-c3nccs3)cc2)cc(Br)c1Br | 15.5%
16 | COc1ccc(Cl)cc1NC(=O)CSc1nnc(-c2ccncc2)n1-c1ccccc1 | -50.9%
17 | N#Cc1ccc(N2CC[NH+](Cc3ccc(-c4ccccc4Cl)s3)CC2)nc1 | -56.2%
18 | O=C(Nc1ncc(Cc2ccccc2Br)s1)c1cccnc1 | -64.1%
19 | COC(=O)Nc1nc2cc(Sc3ccccc3)ccc2[nH]1 [Fenbendazole] | -27.1%
20 | O=C(Nc1ccc(N2CCCCCC2)cc1)C1COc2ccccc2C1 (stereo not given) | 37.7%

Row | Compound | tubulin polymerization end-point dOD
21 | Cc1cccc2cc(C#N)c(SCC(=O)c3ccc(F)cc3)nc12 | -11.1%
22 | CCOC(=O)c1[nH]c(C)c(C(=O)c2cc(F)ccc2F)c1C | 5.16%
23 | COc1cc2c(cc1OC)C(c1cccs1)N(C(=O)Nc1ccc(Cl)cc1)CC2 (stereo not given) | 70.5%
24 | COc1ccc(OC)c(NC(=O)CSc2nc3ccc(OC)cc3cc2C)c1 | -30.7%
25 | COc1cc(CNc2ccc(Br)cc2)cc(OC)c1OC | -37.3%
26 | O=C(Nc1ncc(Cc2ccccc2Br)s1)c1cnccn1 | 6.47%
27 | CC(=O)N1c2ccc(NC(=O)c3cc4cccc(C)c4nc3C)cc2CC1C (stereo not given) | 0.65%
28 | CCc1cc2cc3c(cc2nc1SCC(=O)Nc1ccccc1Cl)OCCO3 | 11.4%
29 | CCOc1c(Cl)cc(C(=O)N2CCN(c3cccc(C)c3)CC2)cc1OC | -52.8%
30 | O=c1[nH]c(/C=C\c2ccccc2)nc2ccccc12 | 40.5%
31 | Cc1csc(NC(=O)CSc2nnc(-c3cccnc3)n2-c2ccccc2C)n1 | -45.1%
32 | Cc1ccc(NC(=O)CSc2nc3cc4c(cc3cc2C#N)OCCO4)c(C)c1 | -24.1%
33 | CCOC(=O)Nc1nc2ccccc2[nH]1 | 0.459%
34 | COc1ccc2nc(/C=C/c3cccc(F)c3)sc2c1 | 6.83%
35 | Cc1cc2ccccc2n2c(=O)n(CC(C)NC(=O)c3cnn(C)c3C)nc12 (stereo not given) | -1.81%
36 | CCc1cc2cc(OC)ccc2nc1SCC(=O)Nc1ccccc1Cl | -96.6%
37 | O=C(Nc1ncc(Cc2ccc(F)cc2)s1)c1ccc2c(c1)OCO2 | 20.1%
38 | COc1ccccc1N1CC[NH+](Cc2c(-c3ccccc3)nc3sccn23)CC1 | -21.9%
39 | O=c1c(Cl)c(N2CC=C(c3ccccc3)CC2)cnn1-c1nc2ccccc2[nH]1 | -22.9%
40 | COc1cn(-c2ccccc2)nc1C(=O)N1CCc2ccccc21 | -57.4%
